# From PubChem BioAssay
# Values without a mark were called inactive. A call without a number means that no potency is given here. For some assays here: Potency and affinity values are given separately. Active and inactive are the calls of the source. Unless noted, no rule for the calls is given here.
# Tests used:
# [1] = antimalarial activity against Dd2 strain (AID 2302;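 active = growth inhibition above 50% at the single 2 µM test dose, taken to imply half-maximal potency below 2 µM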); conditions: P. falciparum Dd2 in RBCs, LDH growth readout, 72 h; at 2 µM; stronger effect = higher value
# [2] = HepG2 cytotoxicity, primary screen, cytotoxicity control for P. falciparum antimalarial project, cell-based, ATP luminescence (AID 2303;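 active = inhibition above 50%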); conditions: HepG2 viability, 24-48 h, at 10 µM, stronger effect = higher value
# [3] = molecular target: L-lactate dehydrogenase (Plasmodium falciparum (isolate CDC / Honduras)) (UniProt Q27743); assay: PfLDH activity inhibition – cell lysate, 3D7 strain, counter-screen for P. falciparum growth inhibition project (AID 2304); conditions: P. falciparum 3D7 crude extract, LDH APAD/NBT absorbance; at 2 µM; stronger effect = higher value
# Sequence of L-lactate dehydrogenase (Plasmodium falciparum (isolate CDC / Honduras)) (Q27743 whole entry, looked up): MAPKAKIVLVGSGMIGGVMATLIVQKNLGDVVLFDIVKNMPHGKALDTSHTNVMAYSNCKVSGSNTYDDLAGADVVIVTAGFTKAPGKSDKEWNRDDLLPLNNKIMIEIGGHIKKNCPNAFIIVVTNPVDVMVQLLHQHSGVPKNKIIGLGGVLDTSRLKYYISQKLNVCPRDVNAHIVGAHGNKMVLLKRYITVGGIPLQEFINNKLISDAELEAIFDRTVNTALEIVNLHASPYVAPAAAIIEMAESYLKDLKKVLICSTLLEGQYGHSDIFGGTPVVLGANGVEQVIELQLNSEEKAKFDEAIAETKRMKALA
# [4] = inhibition of 3D7 malaria parasite growth – strain 3D7 (AID 2306); conditions: P. falciparum 3D7 erythrocytic growth, LDH absorbance, 72 h; at 2 µM; stronger effect = higher value
# [5] = molecular target: Calcium-dependent protein kinase 1 (Plasmodium falciparum (isolate 3D7)) (UniProt P62344); assay: PfCDPK1 kinase inhibitors, biochemical, TCAMS library (AID 1159585; cut-off not given, nearly all actives have IC50 up to about 0.98 µM;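 also: inhibitors leave more ATP so luminescence rises with inhibition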); conditions: recombinant PfCDPK1, Kinase-Glo ATP depletion luminescence
# Sequence of Calcium-dependent protein kinase 1 (Plasmodium falciparum (isolate 3D7)) (P62344 whole entry, looked up): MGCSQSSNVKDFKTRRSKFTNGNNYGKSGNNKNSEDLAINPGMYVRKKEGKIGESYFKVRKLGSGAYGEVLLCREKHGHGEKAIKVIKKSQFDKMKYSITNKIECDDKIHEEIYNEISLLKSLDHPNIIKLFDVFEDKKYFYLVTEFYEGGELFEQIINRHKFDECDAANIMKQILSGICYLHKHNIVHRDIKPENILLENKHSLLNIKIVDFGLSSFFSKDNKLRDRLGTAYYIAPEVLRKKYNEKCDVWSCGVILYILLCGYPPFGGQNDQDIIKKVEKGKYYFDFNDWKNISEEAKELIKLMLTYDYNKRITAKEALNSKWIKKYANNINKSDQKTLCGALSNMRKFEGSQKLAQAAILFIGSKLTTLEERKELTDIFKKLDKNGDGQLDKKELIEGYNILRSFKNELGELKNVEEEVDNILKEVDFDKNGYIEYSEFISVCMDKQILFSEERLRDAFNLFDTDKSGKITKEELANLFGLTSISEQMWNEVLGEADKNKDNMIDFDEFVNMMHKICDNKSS
# [6] = molecular target: Plasmodium falciparum protein kinase 6 (PK6, PF3D7_1337100) (UniProt Q8IDW1); assay: PfPK6 kinase inhibitors, biochemical, TCAMS library (AID 1159586); conditions: recombinant PfPK6, Kinase-Glo ATP depletion luminescence
# Sequence of Plasmodium falciparum protein kinase 6 (PK6, PF3D7_1337100) (Q8IDW1 1-305): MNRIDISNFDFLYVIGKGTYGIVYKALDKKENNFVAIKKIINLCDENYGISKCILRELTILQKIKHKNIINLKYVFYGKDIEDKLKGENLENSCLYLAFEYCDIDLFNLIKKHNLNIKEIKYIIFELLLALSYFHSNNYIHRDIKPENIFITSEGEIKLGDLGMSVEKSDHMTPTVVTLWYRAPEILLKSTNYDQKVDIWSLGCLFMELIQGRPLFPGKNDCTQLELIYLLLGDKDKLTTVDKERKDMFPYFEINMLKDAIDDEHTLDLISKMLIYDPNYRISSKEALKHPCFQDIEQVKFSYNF
# [7] = molecular target: Protein kinase 7 (PK7), Plasmodium falciparum 3D7 (PF3D7_0213400) (UniProt Q7YTF7); assay: inhibition of Plasmodium PK7 catalytic activity – biochemical, TCAMS antimalarial set, Kinase-Glo luminescence (AID 1159587); conditions: recombinant PfPK7, Kinase-Glo ATP depletion luminescence
# Sequence of Protein kinase 7 (PK7), Plasmodium falciparum 3D7 (PF3D7_0213400) (Q7YTF7 1-343): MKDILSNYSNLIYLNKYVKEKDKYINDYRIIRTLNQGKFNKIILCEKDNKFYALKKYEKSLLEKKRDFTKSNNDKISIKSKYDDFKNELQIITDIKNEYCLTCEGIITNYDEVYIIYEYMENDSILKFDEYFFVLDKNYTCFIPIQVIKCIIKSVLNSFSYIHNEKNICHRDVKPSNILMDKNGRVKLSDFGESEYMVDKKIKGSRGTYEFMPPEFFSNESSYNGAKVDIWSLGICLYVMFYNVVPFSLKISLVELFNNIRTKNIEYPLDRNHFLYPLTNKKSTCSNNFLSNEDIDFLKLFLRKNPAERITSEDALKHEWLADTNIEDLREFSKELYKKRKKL
# [8] = molecular target: Calcium-dependent protein kinase 4 (Plasmodium falciparum (isolate 3D7)) (UniProt Q8IBS5); assay: PfCDPK4 kinase inhibitors, biochemical, TCAMS library (AID 1159588; cut-off not given, nearly all actives have IC50 up to about 0.91 µM); conditions: recombinant PfCDPK4, Kinase-Glo ATP depletion luminescence
# Sequence of Calcium-dependent protein kinase 4 (Plasmodium falciparum (isolate 3D7)) (Q8IBS5 whole entry, looked up): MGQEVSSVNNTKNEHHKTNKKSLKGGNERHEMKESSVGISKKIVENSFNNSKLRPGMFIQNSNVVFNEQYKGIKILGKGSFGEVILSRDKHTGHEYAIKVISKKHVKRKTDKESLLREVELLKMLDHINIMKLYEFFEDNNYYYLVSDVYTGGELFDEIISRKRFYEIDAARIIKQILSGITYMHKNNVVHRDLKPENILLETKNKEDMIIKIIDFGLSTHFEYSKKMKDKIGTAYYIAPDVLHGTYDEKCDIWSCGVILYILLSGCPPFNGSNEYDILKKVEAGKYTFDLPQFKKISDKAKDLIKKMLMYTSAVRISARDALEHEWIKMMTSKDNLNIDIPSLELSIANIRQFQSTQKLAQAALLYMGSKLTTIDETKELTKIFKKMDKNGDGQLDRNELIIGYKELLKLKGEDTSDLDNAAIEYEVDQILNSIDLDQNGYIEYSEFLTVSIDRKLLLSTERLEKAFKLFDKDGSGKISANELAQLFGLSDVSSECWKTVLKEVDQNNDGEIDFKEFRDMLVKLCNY
SMILES,growth inhibition [1],inhibition [2],inhibition [3],growth inhibition [4],outcome [5],outcome [6],outcome [7],outcome [8]
Cc1[nH]c(C)c([N+](=O)[O-])c(=O)c1-c1ccc(Oc2ccc(OC(F)(F)F)cc2)cc1,97% (active),-2%,-2%,97% (active),inactive,inactive,inactive,inactive
NC(=O)c1cnc2cc(-c3ccoc3)ccc2c1Nc1ccc(NC(=O)Nc2ccccc2Cl)cc1,76% (active),39%,-5%,100% (active),inactive,inactive,inactive,inactive
Cc1ccccc1C1CCN(C2CCC(NC(=O)c3ccc(-c4cccc(C(F)(F)F)c4)o3)CC2)CC1 (stereo not given),101% (active),56% (active),-2%,99% (active),inactive,inactive,inactive,inactive
CCCNCc1ccc(-c2ccc(CN(CCOC)C(=O)c3ccco3)cc2)nc1,21%,1%,-7%,91% (active),inactive,inactive,inactive,inactive
CCCCCCCNCc1c(O)ccc2c(CNCCCCCCC)c(O)ccc12,99% (active),29%,-3%,100% (active),inactive,inactive,inactive,inactive
Cc1ccc(Nc2ccnc3ccc(C(F)(F)F)cc23)cc1O,69% (active),23%,-6%,102% (active),inactive,inactive,inactive,inactive
O=C(/C=C/c1ccc(Cl)c(Cl)c1)NCCCCCN1CCC(C(=O)Nc2cccc(Cl)c2)CC1,-2%,48%,-3%,100% (active),inactive,inactive,inactive,inactive
Cc1cc(OCCCN2CCCCC2)ccc1NC(=O)COc1ccc(Cl)cc1C(=O)c1cc(C#N)cc(C(F)(F)F)c1,7%,23%,-5%,87% (active),inactive,inactive,inactive,inactive
O=C(Nc1ccc(-c2nc3ccccc3[nH]2)cc1)C1CCCN(CC2CC2)C1 (stereo not given),8%,6%,0%,89% (active),inactive,inactive,inactive,inactive
O=c1[nH]ccc2nc(N[C@@H]3CCNC3)nc(Nc3cccc(S(=O)(=O)N4CCOCC4)c3)c12,98% (active),0%,4%,90% (active),inactive,inactive,inactive,inactive
FC(F)(F)c1ccc2nc(-c3ccc(-c4cccc(CN5CCCCC5)c4)cc3)[nH]c2c1,99% (active),22%,2%,100% (active),inactive,inactive,inactive,inactive
Cc1cc(N2CCC(NS(=O)(=O)c3cccc4cccnc34)CC2)nc(Nc2cccc(C#N)c2)n1,87% (active),12%,-3%,98% (active),inactive,inactive,inactive,inactive
CCN(CC)CCN(Cc1ccc(-c2ccc(C(F)(F)F)cc2)cc1)C(=O)Cn1c(CCc2ccc(F)c(C#N)c2)nc(=O)c2ccccc21,55% (active),18%,-2%,98% (active),inactive,inactive,inactive,inactive
COc1ccc(CCN(C)CCOc2ccc(NC(=O)c3cccc4c(=O)c5cc(SC)ccc5[nH]c34)cc2)cc1OC,82% (active),52% (active),0%,97% (active),inactive,inactive,inactive,inactive
Cc1nc(-c2ccc(C(F)(F)F)cn2)sc1C(=O)N1CCc2cc3nccc(N4CCN5CCC[C@H]5C4)c3cc21,72% (active),5%,0%,100% (active),inactive,inactive,inactive,inactive
COc1cc(Cc2cnc(N)nc2N)c2c(c1OC)OC(C)C=C2 (stereo not given),1%,-1%,6%,87% (active),inactive,inactive,inactive,inactive
CCN(CC)CCCC(C)Nc1c(-c2ccc(Br)cc2)cnc2ccccc12 (stereo not given),95% (active),7%,-1%,100% (active),inactive,inactive,inactive,inactive
CN1CCC(Oc2ccc(Nc3nccc(NCC(O)c4ccccc4)n3)cc2Cl)CC1 (stereo not given),99% (active),46%,0%,102% (active),inactive,inactive,inactive,inactive
COCCOC(=O)C(=O)c1c(-c2ccccc2)c(-c2ccc(OC)c(OC)c2)c2c3cc(OC)c(OC)cc3ccn12,100% (active),4%,-2%,101% (active),inactive,inactive,inactive,inactive
Cc1cccc(Nc2nccc(Nc3cccc(C(=O)NCCN4CCOCC4)c3)n2)c1,11%,10%,-2%,91% (active),inactive,inactive,inactive,inactive

SMILES,growth inhibition [1],inhibition [2],inhibition [3],growth inhibition [4],outcome [5],outcome [6],outcome [7],outcome [8]
CCCCCCN(CCCCCC)CC(O)c1c(OC)ccc2ccccc12 (stereo not given),100% (active),18%,-1%,101% (active),inactive,inactive,inactive,inactive
CCCCc1cc(NCc2ccncc2)nc(Nc2cccc(OC)c2)n1,56% (active),41%,-5%,101% (active),inactive,inactive,inactive,inactive
Fc1ccc2nc(-c3ccc(-c4ccc(CN5CCN(c6cnccn6)CC5)cc4)s3)[nH]c2c1,98% (active),45%,5%,99% (active),inactive,inactive,inactive,inactive
COc1nc(-n2ccc(=N)cc2)nc2ccccc12,45%,15%,1%,90% (active),inactive,inactive,inactive,inactive
Cc1cc(C)cc(N2C(N)=NC(N)=NC2(C)C)c1,6%,58% (active),-4%,93% (active),inactive,inactive,inactive,inactive
COc1ccc(NC(=O)c2cn(-c3ccc(C(C)(C)C)cc3)nc2C)cc1N1CCN(C)CC1,71% (active),33%,0%,96% (active),inactive,inactive,inactive,inactive
O=C(/C=C/c1ccc(Cl)c(Cl)c1)N1CCC(NCc2ccc3[nH]ccc3c2)CC1,1%,44%,-2%,97% (active),inactive,inactive,inactive,inactive
Cc1cc(NC2CCN(CC3CCCCC3)C2)nc(Nc2ccc(Br)cc2)n1 (stereo not given),83% (active),22%,-1%,101% (active),inactive,inactive,inactive,inactive
Clc1ccccc1CN1CCC(NCc2cccc(-n3ccnc3)c2)CC1,43%,6%,-3%,101% (active),inactive,inactive,inactive,inactive
CC1(C)N=C(N)N=C(N)N1OCCCNC(=O)c1ccc([N+](=O)[O-])cc1,97% (active),57% (active),2%,92% (active),inactive,inactive,inactive,inactive
c1cncc(CCNCc2cccc(-c3ccc(-c4nc5ccccc5[nH]4)s3)c2)c1,97% (active),8%,-1%,100% (active),inactive,inactive,inactive,inactive
CN(CCON1C(N)=NC(N)=NC1(C)C)c1ccccc1,93% (active),64% (active),1%,97% (active),inactive,inactive,inactive,inactive
CC(C)CC(NC(=O)c1cccc(OCCN2CCOCC2)c1)C(=O)NC(/C=N/NC(=O)c1ccccc1)CCc1ccccc1 (stereo not given),88% (active),-5%,-9%,96% (active),inactive,inactive,inactive,inactive
Cc1nc2c(c(C)nn2C(C)(C)C)c(C)c1CCC(=O)Nc1ccc(CN2CCCC2)cc1,5%,1%,0%,89% (active),inactive,inactive,inactive,inactive
O=C(Nc1cccc(CN2CCN(C(=O)c3ccccc3)CC2)c1)c1cccs1,97% (active),15%,1%,95% (active),inactive,inactive,inactive,inactive
COc1ccc2ncn(-c3ccc(C(N)=O)c(OCc4ccccc4C(F)(F)F)c3)c2c1,100% (active),18%,3%,98% (active),inactive,inactive,inactive,inactive
Cc1cccc2[nH]c(-c3ccc(-c4ccc(CNCc5cccc(N)c5)cc4)cc3)nc12,84% (active),12%,-9%,102% (active),inactive,inactive,inactive,inactive
O=C(Nc1ccc(Oc2cccnc2)cc1)C1CCN(Cc2cc(Cl)ccc2O)CC1,1%,37%,-2%,83% (active),inactive,inactive,inactive,inactive
Clc1cc(Br)ccc1-c1ccc(CNCC2CCNCC2)o1,39%,100% (active),1%,96% (active),inactive,inactive,inactive,inactive
CC1CCN(Cc2c(O)ccc3c(=O)c(-c4nc5ccccc5s4)c(N)oc23)CC1,99% (active),2%,-6%,98% (active),inactive,inactive,inactive,inactive
